The campaign covered roughly 360,000 compounds. About 11,000 (3.1%) were called active. Only a selection was taken, and actives are over-represented in it overall. A number with no mark means an inactive call. Cut-off read from the data, not from the text of the source: active = activity change below about -30%; inactive = the rest.
Target: D(1A) dopamine receptor (Homo sapiens) (UniProt P21728)
Assay: Antagonist of Human D 1 Dopamine Receptor: qHTS
Settings: HEK293 TREx D1 cells, calcium flux, dopamine EC80; at 10 µM; hits give low values
Summary of the method: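 Inducible Hek293 Trex D1 cells (tetracycline, overnight, 30 C). Calcium dye 30–90 min RT. Antagonist mode: EC80 dopamine added after 180 s compound read.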
% is set by controls: 0 for no effect and ±100 for the full control effect.

Sequence of D(1A) dopamine receptor (Homo sapiens) (P21728 whole entry, looked up): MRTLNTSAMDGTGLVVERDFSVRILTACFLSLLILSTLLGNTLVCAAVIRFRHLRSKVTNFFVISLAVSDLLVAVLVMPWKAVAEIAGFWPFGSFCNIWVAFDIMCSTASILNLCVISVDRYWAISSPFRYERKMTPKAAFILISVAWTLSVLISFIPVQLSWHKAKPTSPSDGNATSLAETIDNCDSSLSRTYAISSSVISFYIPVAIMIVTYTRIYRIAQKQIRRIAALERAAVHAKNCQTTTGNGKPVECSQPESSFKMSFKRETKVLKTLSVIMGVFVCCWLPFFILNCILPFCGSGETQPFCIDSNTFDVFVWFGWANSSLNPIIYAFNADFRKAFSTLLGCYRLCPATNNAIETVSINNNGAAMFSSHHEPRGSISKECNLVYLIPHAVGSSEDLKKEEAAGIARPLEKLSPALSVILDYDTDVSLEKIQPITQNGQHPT

| Compound | activity change, negative = inhibition |
| --- | --- |
| CCC(=O)OCc1c(C(F)(F)F)nn(C)c1Oc1cccc(C(F)(F)F)c1 | -39.6% (active) |
| O=C(CN1CCN(c2ccc(F)cc2)CC1)Nc1cccc(C(F)(F)F)c1 | -2.58% |
| CCOc1ccc(S(=O)(=O)c2cn(Cc3ccc(OC)cc3)c3ccc(F)cc3c2=O)cc1 | -3.59% |
| CC(C)(C)OC(=O)N1CCC(c2c(C(=O)N3CCN(c4cccc(Cl)c4)CC3)cnn2-c2cccc(Cl)c2)CC1 | -2.09% |
| Cc1ccc(Nc2nnc(-c3ccc(C)c(S(=O)(=O)N4CCCCC4)c3)c3ccccc23)cc1 | -4.3% |
| CC1CN(CCOc2ccccc2[N+](=O)[O-])CC(C)O1 (stereo not drawn) | -11.6% |
| CCOC(=O)N1CCN(C(=O)c2ccc(S(=O)(=O)Nc3cccc(C(F)(F)F)c3)cc2)CC1 | -41.7% (active) |
| Cc1ccc2nsnc2c1NC(=O)c1ccccc1[N+](=O)[O-] | 7.5% |
| COc1ccc(Cl)cc1S(=O)(=O)N1CCC(c2ccncc2)CC1 | 8.07% |
| CCOc1ccc(NC(=O)c2cc3c(=O)n(Cc4cccs4)ccc3nc2C)cc1 | 2.95% |
| Cc1nnc(C)n1-c1ccc(C(=O)Nc2cccc(Br)c2)cc1 | -6.55% |
| COc1ccc(CNC(=O)Cn2nnc(-c3ccc(S(C)(=O)=O)cc3)n2)cc1 | 15.1% |
| N#Cc1c(NC(=O)CCCl)sc2c1CCCCC2 | -30.1% (active) |
| COc1ccc(S(=O)(=O)Nc2cccc3cccnc23)c(N)c1 | 8.2% |
| CCc1ccc(CN(Cc2ccco2)C(=O)COc2ccc(Cl)c(C)c2)cc1 | -3.05% |
| O=C(Nc1ncccc1O)c1ccc(C(=O)c2ccccc2)cc1 | -8.68% |
| CCOC(=O)c1cnc(-n2nc(C)cc2C)nc1NNc1cc(C)nc(-c2ccccc2)n1 | -5.98% |
| CCOc1ccc(S(=O)(=O)N2CCCCCC2)c2ccccc12 | 1.18% |
| CONC(=O)c1cc(OCC(F)(F)F)ccc1OCC(F)(F)F | 8% |
| Cn1ncc(N2CCN(S(=O)(=O)c3ccc(Br)cc3)CC2)c(Cl)c1=O | -30.4% (active) |
| CC(NC(=S)Nc1ccccc1)C1COc2ccccc2O1 (stereo not drawn) | -14.2% |
| COc1ccc(CNc2nc(-c3ccc(Cl)cc3)nn2C(=O)c2ccccc2)cc1 | -0.876% |

| Compound | activity change, negative = inhibition |
| --- | --- |
| Cc1ccccc1C(=O)Nc1sc2c(c1C(=O)N1CCC(C)CC1)CCCC2 | 5.36% |
| COc1ccccc1NC(=O)c1sc2nc(C)c(C(=O)Nc3ccc(Cl)cc3)c(-c3ccc(Br)cc3)c2c1N | -7.07% |
| Cc1cccc(S(=O)(=O)c2cn(Cc3ccccc3)c3cc(N4CCOCC4)c(F)cc3c2=O)c1 | 0.0166% |
| CO/N=C/c1ccc(N2CCN(C(=O)c3cccc(Cl)c3)CC2)c([N+](=O)[O-])c1 | -27.5% |
| Cc1nc2ccc(S(=O)(=O)NC(C(=O)NCc3ccccc3Cl)C(C)C)cc2s1 (stereo not drawn) | 18.5% |
| COCCCNCCOCCOc1ccc(Cl)cc1Br | -34.7% (active) |
| Cn1c(N)c(C(=O)COC(=O)c2cnc(Cl)c(Cl)c2)c(=O)n(C)c1=O | 12.2% |
| Cc1ccc2[nH]cc(CCNC(=O)c3ccc([N+](=O)[O-])cc3)c2c1 | -29.3% |
| Cc1ccc(Nc2c(-c3ccc(C)cc3)nc3cnccn23)cc1 | 12.3% |
| CCCC(=O)Nc1ccc2oc(-c3ccc(O)c(Br)c3)nc2c1 | -6.2% |
| COc1ccccc1Nc1nc(N)nc(N)c1S(=O)(=O)c1ccccc1 | 3.62% |
| CCc1ccc(Sc2cc(C(=O)NCCCOC(C)C)c3ccccc3n2)cc1 | 9.99% |
| CCCCOc1ccc(CNC(=O)c2ccc3c(c2)N(C)C(=O)C2CCCCN32)cc1 (stereo not drawn) | 20.7% |
| CN1CCN(S(=O)(=O)c2ccc(N3CCN(c4ccccc4O)CC3)c([N+](=O)[O-])c2)CC1 | 7.38% |
| CN(C)Cc1ccccc1C1(O)c2ccccc2CSc2ccccc21 (stereo not drawn) | -0.848% |
| COc1ccc(N(CC(=O)NC2CCCCC2)S(=O)(=O)c2c(C)[nH]c(=O)[nH]c2=O)cc1 | -34% (active) |
| CCN(CC)CCNc1ncnc2c1cnn2-c1cc(Cl)ccc1C | -31% (active) |
| Cc1ccc(CSc2nc3[nH]ncc3c(=O)[nH]2)cc1 | -7.82% |
| COc1ccc2c(c1)c(=O)c(S(=O)(=O)c1ccc(F)cc1)cn2CC(=O)Nc1ccc(C)cc1C | -20% |
| COc1ccc(C2/C(=C(/O)c3ccccc3)C(=O)C(=O)N2c2ncccn2)cc1OC (stereo not drawn) | 2.93% |
| COc1cc(C(=S)N2CCOCC2)cc(OC)c1OC(=O)c1ccc([N+](=O)[O-])cc1[N+](=O)[O-] | -16.4% |
| CC(=O)c1ccc(N2CCN(C(=O)CCc3ccccc3)CC2)cc1 | 3.26% |

| Compound | activity change, negative = inhibition |
| --- | --- |
| CNS(=O)(=O)c1cccc(C(=O)NCC2CCCCC2)c1 | 15.5% |
| O=C1CSC(=S)N1/N=C/c1ccc(O)c([N+](=O)[O-])c1 | -20.2% |
| Cc1cc2c(s1)c1cnn(Cc3c(F)cccc3Cl)c(=O)c1n2C | 15.1% |
| COc1ccc(CNc2cc(C)cc(C)c2)cc1OC | -45.1% (active) |
| COc1cc(NC(=O)C2=CC(c3ccc(C)cc3)=NS(=O)(=O)N2C)cc(OC)c1OC | -12.9% |
| O=C(Nc1ccc(F)cc1F)c1ccc2c(=O)n3c(nc2c1)CCCCC3 | 0.28% |
| O=[N+]([O-])c1ccc(NCCCO)c(C(F)(F)F)c1 | 6.05% |
| COC(=O)c1sccc1NN1C(=O)c2ccccc2C1=O | -47.9% (active) |
| CCOC(=O)c1ccc2c(c1)N(Cc1cccc(OC)c1)C(=O)c1ccccc1S2(=O)=O | 4.54% |
| O=C(Nc1cc(C(F)(F)F)ccc1Cl)c1cc2nc(-c3ccc4c(c3)OCO4)cc(C(F)(F)F)n2n1 | 12.4% |
| CCOc1ccc(N2CC(C)Cn3c2nc2c3c(=O)n(Cc3c(F)cccc3Cl)c(=O)n2C)cc1 (stereo not drawn) | -2.48% |
| CCOc1ccccc1NC(=O)Cn1c(=O)n(Cc2ccccc2)c(=O)c2c(C)c(C(=O)N(C)C)sc21 | -72.6% (active) |
| COc1cccc(CNC(=O)Cc2csc(Nc3nc(=S)[nH]c4ccccc34)n2)c1 | -0.499% |
| O=c1c(NCc2cccs2)nccn1-c1ccccc1 | -12.1% |
| CCc1ccc(-c2nn(-c3ccccc3)cc2CSC(=N)N)cc1 | 46% |
| Cc1ccccc1OCc1ccc(-c2nc(C#N)c(N3CCCCC3)o2)o1 | 2.09% |
| Cc1ccc(S(=O)(=O)N2CCCC(C(=O)N3CCN(C)CC3)C2)cc1 (stereo not drawn) | 10.2% |
| Cc1ccccc1CNC(=O)CSc1nnc(C)c2c(C)n(-c3ccccc3)nc12 | -8.46% |
| COc1cc(OC)cc(C(=O)Nc2c(C(=O)Nc3ccc(F)cc3)oc3ccccc23)c1 | -9.05% |
| Cn1c(=N)n(CC(O)c2cccs2)c2ccccc21 (stereo not drawn) | -34.7% (active) |
| CC(=O)[C@@]12O[C@@H]1C[C@H]1[C@@H]3CC[C@H]4C[C@@H](O)CC[C@]4(C)[C@H]3CC[C@@]12C | -34.5% (active) |
| COc1cc(CN2CCN(Cc3ccc(C)cc3)CC2)c([N+](=O)[O-])cc1OC | 5.79% |

| Compound | activity change, negative = inhibition |
| --- | --- |
| Cc1cc(/C=C2\SC(=Nc3ccc(N4CCOCC4)cc3)N(C)C2=O)c(C)n1-c1cccnc1 | -38% (active) |
| Cc1cccc(Cn2c(=O)n(CCC(=O)NCCc3ccc(Cl)cc3)c(=O)c3sccc32)c1 | -1.13% |
| COC(=O)c1ccc(NC(=O)c2ccccc2NS(=O)(=O)c2ccccc2)cc1 | -42.5% (active) |
| COc1cccc(-c2ccc(SCC(=O)N3CCN(c4ccccc4)CC3)nn2)c1 | 3.13% |
| CCOc1ccccc1NC(=O)CCN1CCN(S(=O)(=O)c2ccc(OC)cc2)CC1 | -3.32% |
| COc1ccc(Cn2ccn(CC(=O)Nc3cc(C)ccc3C)c(=O)c2=O)cc1 | 10.1% |
| COc1ccc(S(=O)(=O)NCC(c2ccc(N(C)C)cc2)N2CCCC2)cc1 (stereo not drawn) | -3.85% |
| COc1ccc(NC(=O)CCC(=O)Nc2cc(OC)c(NC(=O)c3ccco3)cc2OC)c(OC)c1 | -3.66% |
| COC(=O)C1(C)NC(c2ccc(F)cc2)C2C(=O)N(c3ccccc3)C(=O)C21 (stereo not drawn) | 0.925% |
| CC1CCN(C(=S)c2cccc([N+](=O)[O-])c2)CC1 | -12.4% |
| CC1=NN(C(=O)CCCc2ccccc2)C(O)(C(F)(F)F)C1 (stereo not drawn) | -32.5% (active) |
| Cc1cc(C)cc(OC(C)C(=O)Nc2nc3c(s2)CCCC3)c1 (stereo not drawn) | 3% |
| Cc1ccc(C)c(CN2C(=O)c3ccccc3S(=O)c3ccc(C(=O)N4CCOCC4)cc32)c1 (stereo not drawn) | 1.36% |
| CCOC(=O)C1CCN(C(=O)C2CCN(S(=O)(=O)N3CCCC3)CC2)CC1 | -2.4% |
| CCCCOc1ccc(Cn2c(=O)oc3ccc(C)cc32)cc1OC | -3.29% |
| CN1CCN(c2ccc(S(=O)(=O)Nc3ccccc3)cc2[N+](=O)[O-])CC1 | -46.5% (active) |
| Cn1c(CNC(=O)c2ccccc2F)nnc1SCc1ccc(F)cc1 | 26.9% |
| CCN(c1ncnc2c1cnn2-c1ccc(C)cc1)C1CCCCC1 | 13.5% |
| O=C(c1ccc(-c2ccccc2)cc1)C1CCCN(C(=O)c2cncs2)C1 (stereo not drawn) | -2.69% |
| COc1cccc(CNS(=O)(=O)c2ccc3c(c2)N(C(C)=O)CCS3)c1 | 3.44% |
| CCCC(=O)Nc1cc2nn(-c3ccccc3)nc2cc1C | -6.53% |
| CCCS(=O)(=O)Nc1cccc(-c2cn3ccsc3n2)c1 | -4.71% |

From PubChem BioAssay AID504652 (National Center for Advancing Translational Sciences (NCATS), 2011)
